This note sets out measurements from PubChem BioAssay AID720487 (Milwaukee Institute for Drug Discovery, 2013).

The experiment in a line: Cy5 fluorescence interference with SSB-bound oligo, artefact control for HCV NS3 helicase inhibitor project, biochemical, E. coli SSB, selected ChemBridge compounds (AID 720487).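 Also: ratio of compound well signal to mean negative control signal so 1 means no effect.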 Conditions: Cy5-dT15/E. coli SSB fluorescence interference; at 100 µM; actives lie on both sides.

Some of the results follow. A number with no mark means an inactive call.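 The calls were made as follows: active = fluorescence interference ratio at or above 1.2, signal boosting, or at or below 0.8, signal quenching; inactive = ratio between 0.8 and 1.2.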

With `CCOc1cc(C=C2C(=O)NC(=O)NC2=O)cc(Br)c1OCCOc1ccccc1C`, the fluorescence interference ratio is 0.894.
